From PubChem
SNCA expr inh – reduces expression of the alpha-synuclein gene. HEK-293 SNCA-luciferase knock-in, luminescence, 24 h. Potency, µM (series often up to 57.2 µM), for inactives: at the highest dose activity change, negative = inhibition, most hits filed as inhibitors. 140,000 compounds, 0.17% hits. AID 1671194;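 note: potency is the fitted concentration of half-maximal effect; plate controls were DMSO cells for no effect and cell-free wells for full effect; nearly all actives have a fitted effect of over 45% in size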
IP6K1 inhibitor – blocks human inositol hexakisphosphate kinase 1; Q92551; IP6K1 kinase, ADP-Glo luminescence, 2 h; stronger effect = lower value; activity change, % (series mostly up to about 58 µM); 140,000 compounds, 0.81% hits; in the data active = activity change below about -25%; note: % is set by controls: 0 for no effect and ±100 for the full control effect
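ADP-Glo luminescence measures ADP made by human IP6K1 during a 2 h RT reaction with ATP/IP6 (mix at 1.3 mM/130 uM); top library doses 57.5 and 19.1 uM final.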
SNCA viab count – cell viability loss counter-screen. Potency, µM (doses to about 57.1 µM), for inactives: at the top dose activity change, negative = cytotoxicity, hits mostly cytotoxic. HEK-293-SNCA-luc viability, GF-AFC fluorescence, 24 h. 150,000 compounds, 0.12% hits;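 note: potency is the fitted concentration of half-maximal effect; 0% = DMSO-treated cells and -100% = medium-only wells without cells; nearly all actives have a fitted effect of over 30% in size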
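HEK-293-SNCA-luc cells (1500/well) plated 24 h, then exposed 24 h to a dilution series; GF-AFC added 30 min at 37C, fluorescence 405/540 nm; normalised to medium-only and DMSO wells, Hill fit.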
KDM5B inhibitor – inhibitors of human KDM5B histone demethylase; Q9UGL1; KDM5B demethylase, FDH-coupled NADH fluorescence (FDH is formaldehyde dehydrogenase); Potency, µM (titrated, usually from 57.7 µM), actives largely listed as inhibitors; 220,000 compounds, 2.6% hits; note: potency is the fitted concentration of half-maximal effect; 0% is about no effect; nearly all actives have a fitted effect of over 70% in size
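qHTS format, multiple compound concentrations. Buffer 50 mM HEPES pH 7.5/0.01% Tween-20; 200 nM KDM5BΔAP final; 10 min compound preincubation; substrate-mix levels 12.5 µM peptide, 25 µM α-KG, 0.25 mM NAD⁺; 30 min RT; ΔRFU.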
* = called active by the depositor; ! = not confirmed by another sample; [ ] = dose if it differs, or a comment. Hits are enriched below; roughly 2.8% of the tested compounds scored in any of these assays. Unless noted, calls come from the whole dose curve; as a rule, active = well fitted curve in the direction sought with a large enough effect; inconclusive = small, poorly fitted or top-dose-only effect, or another doubt; inactive = no such curve, though single readings can be large; an effect the other way counts as inactive or inconclusive.

Screening O=C1CC2(CCN(Cc3cccnc3)CC2)Oc2ccccc21 returned SNCA expr inh 23%[87.6 µM], IP6K1 inhibitor 0, SNCA viab count 3%[87.6 µM] and KDM5B inhibitor 35µM*.
`O=C(Nc1ccncc1)c1cccc(OCc2ccc(F)cc2)c1` gave KDM5B inhibitor inactive.
C=CCNC(=O)c1ccc2cncn2c1 was read as SNCA expr inh 0%[87.6 µM], IP6K1 inhibitor 10, SNCA viab count -4%[87.6 µM] and KDM5B inhibitor 32µM*.
CCCNc1nc2ccccc2nc1C(=O)Nc1c(C)cccc1C was read as KDM5B inhibitor inactive.
O=C(c1ccc(Cl)cc1)N1CCNc2cnc(Nc3cccc(C(F)(F)F)c3)nc2C1 was read as SNCA expr inh 14%, IP6K1 inhibitor -6, SNCA viab count 0% and KDM5B inhibitor inconclusive.
`CNc1ncncc1-c1nc(-c2ccccc2)no1` gave SNCA expr inh 51%, IP6K1 inhibitor -6, SNCA viab count -3% and KDM5B inhibitor 28µM*.
Screening O=C(NCc1nnc2ccc(-c3ccccc3)nn12)c1ccc(Cl)s1 returned SNCA expr inh 1%, IP6K1 inhibitor -6, SNCA viab count -16% and KDM5B inhibitor 22µM*.
For O=C1NCCCCCCN(Cc2ccncc2)[C@@H]2CN(Cc3ccncc3F)CC[C@H]12 the results were SNCA expr inh 7%, IP6K1 inhibitor 2, SNCA viab count -6% and KDM5B inhibitor 20µM*.
Screening N#Cc1ccc(CN2CCCCCCNC(=O)[C@@H]3C[C@@H](C(=O)N4CCc5ccccc5C4)C[C@@H]32)cc1 returned SNCA expr inh -17%, IP6K1 inhibitor 8, SNCA viab count -23% and KDM5B inhibitor 25µM*.
For c1ccc(-c2noc(-c3cncnc3NCC3CCCCC3)n2)cc1 the results were SNCA expr inh 31%, IP6K1 inhibitor -7, SNCA viab count 3% and KDM5B inhibitor 28µM*.
`O=C(O)CSCc1c[nH]c2ccccc12` gave KDM5B inhibitor inactive.
CC(=O)N1C[C@@H]2CCCN3CCC[C@@H]([C@H]23)[C@H]1CCCC(=O)N1CCN(C)CC1 was read as SNCA expr inh -7%, IP6K1 inhibitor -11, SNCA viab count -16% and KDM5B inhibitor 25µM*.
For CCOc1cccc(-c2noc(-c3nnn4c3COC(c3ccc(OC)cc3)C4)n2)c1 (stereo not drawn) the results were SNCA expr inh 10%, IP6K1 inhibitor -14, SNCA viab count 6% and KDM5B inhibitor 18µM*.
COc1ccc(-c2cccc(C(=O)N3CCC(NC(=O)Nc4ccc(Cl)cc4)CC3)c2)nn1 was read as IP6K1 inhibitor 8.
`O=C(c1ccc(-c2ncc3cnc(-c4ccccc4)cn23)cc1)N1CCS(=O)(=O)CC1` gave SNCA expr inh 6%[87.6 µM], IP6K1 inhibitor -11, SNCA viab count 0%[87.6 µM] and KDM5B inhibitor 35µM*.
`CNC(=O)[C@H]1C[C@]2(CCCCN(CCO)C2=O)N(C(=O)Cc2cccs2)[C@H]1c1ccco1` gave IP6K1 inhibitor -5.
For O=C(NC1CCN(c2nc3ncccc3o2)CC1)C1CC1 the results were SNCA expr inh 8%[87.6 µM], IP6K1 inhibitor -3, SNCA viab count -12%[87.6 µM] and KDM5B inhibitor 28µM*.
For COc1cccc2c1C(=O)c1c(O)c3c(c(O)c1C2=O)C[C@@](O)(C(C)=O)C[C@H]3O[C@H]1C[C@H](N)[C@H](O)[C@H](C)O1 the results were SNCA expr inh 0.24µM* and SNCA viab count inconclusive.
Screening CCCC(C)N1CC2(CCN(C(=O)c3cnn4ccccc34)CC2)OC1=O (stereo not drawn) returned SNCA expr inh 16%, IP6K1 inhibitor 1, SNCA viab count 6% and KDM5B inhibitor 28µM*.
`CCc1noc(-c2cccn3c(CNC(=O)C4CCC4)nnc23)n1` gave SNCA expr inh 1%, IP6K1 inhibitor -2, SNCA viab count 3% and KDM5B inhibitor 25µM*.
`COc1ccc(C(=O)Nc2ccc(-c3nnc4n3CCCC4)cc2)cn1` gave SNCA expr inh 17%, IP6K1 inhibitor -6, SNCA viab count 9% and KDM5B inhibitor inactive.
For COc1ccccc1NC(=O)c1cc2cc(C)ccc2n1C the results were KDM5B inhibitor inactive.
C=CCNC(=O)c1cc2cccnn2n1 was read as SNCA expr inh 33%[87.6 µM], IP6K1 inhibitor 4, SNCA viab count -8%[87.6 µM] and KDM5B inhibitor 32µM*.
`COc1c(Cl)cc(C(=O)Nc2cc(-c3nc4ccccc4[nH]3)ccc2C)cc1Cl` gave SNCA expr inh inconclusive, IP6K1 inhibitor -4, SNCA viab count -17% and KDM5B inhibitor inconclusive.
For CC1=C[C@@H](CNC(=O)COc2ccccc2)[C@H](C(C)C)C[C@H]1CC(=O)N1CCN(C)CC1 the results were SNCA expr inh -8%, IP6K1 inhibitor -6, SNCA viab count -8% and KDM5B inhibitor inactive.
Screening CCN(Cc1ccccc1)C(=O)CCC1CCN(S(=O)(=O)c2ccccc2)CC1 returned SNCA expr inh -29%, IP6K1 inhibitor 15, SNCA viab count 3% and KDM5B inhibitor 25µM*.
c1cc2nc(C3CCN(C4CCCCC4)C3)[nH]c2cn1 (stereo not drawn) was read as SNCA expr inh -4%[87.6 µM], IP6K1 inhibitor 1, SNCA viab count 4%[87.6 µM] and KDM5B inhibitor 40µM*!.
For Cc1cc(F)ccc1-c1[nH]nc2ncc(-c3ccnn3C)nc12 the results were SNCA expr inh -24%[87.6 µM], IP6K1 inhibitor 8, SNCA viab count 3%[87.6 µM] and KDM5B inhibitor inconclusive.
Screening c1coc(-c2ccnc3ncnn23)c1 returned SNCA expr inh 3%, IP6K1 inhibitor 9, SNCA viab count 12% and KDM5B inhibitor 28µM*.
CN(C)c1ccc(-c2nnc([C@H]3CCN(CC4CC4)C3)o2)cc1 was read as SNCA expr inh -12%[87.6 µM], IP6K1 inhibitor 5, SNCA viab count -3%[87.6 µM] and KDM5B inhibitor 32µM*.
Cc1cc(Br)ccc1-c1ccc(C=O)o1 was read as KDM5B inhibitor inactive.
`CCOc1ccc(-c2cc3c(=O)n(CCNC(=O)c4ccccc4OC)ccn3n2)cc1` gave SNCA expr inh inconclusive, IP6K1 inhibitor -2, SNCA viab count inconclusive and KDM5B inhibitor 32µM*.
Cc1noc(C)c1CN1CCc2nc(C(=O)Nc3cccc(C(F)(F)F)c3)oc2CC1 was read as SNCA expr inh -13%[87.6 µM], IP6K1 inhibitor -2, SNCA viab count -28%[87.6 µM] and KDM5B inhibitor 25µM*.
`CCN(CC)C(=O)Cn1ncc2c([nH]c3ccccc32)c1=O` gave SNCA expr inh 28%, IP6K1 inhibitor 21, SNCA viab count 6% and KDM5B inhibitor inconclusive.
